Where two headings read alike, the source gives them in different places. In all, about 13,000 compounds went through this assay and about 3,200 (25%) showed an effect of 50% or more. The list shows a part of the results.
Tested on: P. falciparum stage V gametocytes
Parameters: BacTiter-Glo ATP luminescence viability of purified stage V gametocytes in 384-well plates, per cent inhibition versus DMSO
Conditions: 48 h, 5 µM, inhibitor

In the case of `CCOc1cc(/C=N/Nc2nc3ccccc3[nH]2)ccc1OCc1ccc([N+](=O)[O-])cc1` [TCMDC-124191], the “% Inhibition” value is reported as -53.42%.
`O=C(/C=C/c1ccc(Cl)c(Cl)c1)N1CCN(C(=O)Nc2ccc(F)c(Cl)c2)CC1` [TCMDC-135942] was tested, and the “% Inhibition” value was -48.62%.
In the case of `CC(=O)N(C)c1cccc(C(=O)Nc2ccc(-c3cccc(-c4nc5ccc(C(F)(F)F)cc5[nH]4)c3)cc2)c1` [TCMDC-137070], the “% Inhibition” value is reported as -32.74%.
In the case of `O=C(Nc1ccc2c(c1)CCN(C1CCC1)CC2)c1cn(-c2ccccc2)nc1-c1ccccc1` [TCMDC-136083], the “% Inhibition” value is reported as 54.47%.
`Cc1nc(N)nc(N)c1OCCCCCCOc1ccccc1` [TCMDC-131354] was tested, and the “% Inhibition” value was -4.555%.
For `COC(=O)CCCCCOc1cc(Cc2cnc(N)nc2N)cc(OC)c1OC` [TCMDC-137678], the “% Inhibition” value was -5.017%.
In the case of `O=C(NC1CC1)c1cnc(N2CCC(OCc3ccccc3)CC2)c(Cl)c1` [TCMDC-134610], the “% Inhibition” value is reported as 14.6%.
In the case of `CC(C)c1sc(N2CCN(C)CC2)nc1C(=O)NCCc1ccc(Cl)c(Cl)c1` [TCMDC-134295], the “% Inhibition” value is reported as 11.7%.
`CN1C(=O)C(=O)N(CCCCCON=C(N)N)C1=S` [TCMDC-139249] was tested, and the “% Inhibition” value was 12.53%.
In the case of `O=S(=O)(NCCN1CCCC1)c1ccc(-c2cccc(CNCc3ccccc3)c2)s1` [TCMDC-132216], the “% Inhibition” value is reported as 86.1%.
In the case of `COc1cccc(CN2CCCN(Cc3cccc(NC(=O)c4ccc(Cl)c(Cl)c4)c3)CC2)c1` [TCMDC-141830], the “% Inhibition” value is reported as 58.26%.
In the case of `CCCNC(=O)Nc1cc2cc(-c3ccc(CN4CCCC4)cc3)ccc2n2c(C)nnc12` [TCMDC-136718], the “% Inhibition” value is reported as 108.6%.
With `COc1cc2cc(Cc3cnc(N)nc3N)ccc2c(OC)c1OC` [TCMDC-138023] the “% Inhibition” value was -6.286%.
In the case of `CCCC(C)Nc1nc(C)cc(N[C@@H](Cc2ccccc2)C(=O)NCc2ccc(C)cc2)n1` (stereo partly shown) [TCMDC-134894], the “% Inhibition” value is reported as -11.47%.
For `CN(Cc1cnc2nc(N)nc(N)c2n1)c1ccc(C(=O)NC(CCC(=O)O)C(=O)O)cc1` (stereo not shown) [TCMDC-123832], the “% Inhibition” value (% Inhibition) was 33.25%.
With `CN1CCC(N2CCC(Oc3cccc(C(=O)NCCCC4CCCC4)c3)CC2)CC1` [TCMDC-124677] the “% Inhibition” value was 58.06%.
`Cc1cc(=O)c(-c2ccc(Oc3cccc(C(F)(F)F)c3)cc2)c(C)[nH]1` [TCMDC-133308] was tested, and the “% Inhibition” value (% Inhibition) was 48.03%.
`N#Cc1cccc(C(=O)Nc2ccc(-c3ccc(CN4CCCC4)cc3)cc2)c1` [TCMDC-132596] was tested, and the “% Inhibition” value was 64.33%.
`O=C(/C=C/c1cccc(Cl)c1)NC1CCC(CN2CCC(c3c[nH]c4ccccc34)CC2)CC1` (stereo not shown) [TCMDC-139700] was tested, and the “% Inhibition” value (% Inhibition) was 105.2%.
For `Cc1cccc(NC(=O)NC2CCN(CCCCCNC(=O)/C=C/c3ccc(Cl)c(Cl)c3)CC2)c1` [TCMDC-135702], the “% Inhibition” value was -17.93%.
With `COc1ccc(Nc2nc(NN=Cc3cc(Cl)ccc3O)nc(Nc3ccccc3)n2)cc1` [TCMDC-124115] the “% Inhibition” value was 59.23%.
For `COc1cc(NC(=O)/C=C/c2cccc3cc[nH]c23)ccc1OCCN(C(C)C)C(C)C` [TCMDC-139962], the “% Inhibition” value was 14.04%.
In the case of `COc1cc(C(=O)N2CCOC(CCN3CCC(Cc4ccc(F)cc4)CC3)(c3ccc(Cl)c(Cl)c3)C2)cc(OC)c1OC` (stereo not shown) [TCMDC-135568], the “% Inhibition” value is reported as -27.28%.
In the case of `CN1CCC(Oc2ccc(CN3CC[C@H](NC(=O)c4cccc(C#N)c4)C3)c3ccccc23)C1` (stereo partly drawn) [TCMDC-135277], the “% Inhibition” value is reported as 88.31%.
With `Cc1nc2nc(N)nc(N)c2c(C)c1Cc1ccc(C(N)=O)cc1` [TCMDC-137641] the “% Inhibition” value was 15.14%.
`CCN(CC)CCN(Cc1ccc(-c2ccc(C(F)(F)F)cc2)cc1)C(=O)c1c[nH]c2ccc(Br)cc12` [TCMDC-141557] was tested, and the “% Inhibition” value was 106.7%.
With `COc1cc(NC(=O)CCCCCCCN2CCN(C)CC2)c2ncccc2c1` [TCMDC-138214] the “% Inhibition” value was -6.593%.
With `Cc1ccc(Sc2ccc(NC(=O)CN3CCN(C(=O)c4ccco4)CC3)cc2)cc1C` [TCMDC-124861] the “% Inhibition” value was 2.666%.
For `Cc1cc(=O)c(-c2ccc(Oc3cccc(C(F)(F)F)c3)cc2)c(C)[nH]1` [TCMDC-137536], the “% Inhibition” value (% Inhibition) was 72.24%.
With `COc1cc2nc(N3CCC(CNC(=O)c4ccc(-c5ccc(C(=O)N(C)C)cc5)c(OCCO)c4)CC3)nc(N)c2cc1OC` [TCMDC-138742] the “% Inhibition” value was 39.21%.
In the case of `CCOC(=O)c1[nH]c(-c2cc(Cl)nc(Cl)c2)nc1NC(=S)NCCCN1CCOCC1` [TCMDC-138898], the “% Inhibition” value is reported as -1.969%.
In the case of `N#Cc1ccc(N(CC(=O)NCCc2ccccc2)CC2CC2)c2ccccc12` [TCMDC-135574], the “% Inhibition” value is reported as -1.825%.
With `CCOC(=O)c1ccc(-c2c(C(F)(F)F)noc2-c2cc(CC)c(OC)cc2O)o1` [TCMDC-124150] the “% Inhibition” value was 2.818%.
With `O=C(Nc1ccc(-c2nc3ccccc3[nH]2)cc1)C1CCN(Cc2ccccc2)CC1` [TCMDC-124891] the “% Inhibition” value was -65.72%.
With `COc1ccc(-c2nc3ccc(C)nc3nc2-c2ccc(OC)cc2)cc1` [TCMDC-142014] the “% Inhibition” value was 17.71%.
In the case of `CCCCCn1c(Sc2ccc(C#N)c([N+](=O)[O-])c2)nnc1-c1cccs1` [TCMDC-135585], the “% Inhibition” value is reported as 31.33%.
For `CC(C)[C@H](NC(=O)c1ccc(O)c(-c2ccc(Cl)c(Cl)c2)c1)C(=O)NC1CCCCCC1` [TCMDC-140844], the “% Inhibition” value was 10.04%.
With `Cc1ccc(O)cc1Nc1ccnc2ccc(-c3csc(CNCCN4CCOCC4)n3)cc12` [TCMDC-138419] the “% Inhibition” value was 24.32%.
In the case of `O=C(n1c(-c2cc3ccccc3n2C(=O)C(F)(F)F)cc2ccccc21)C(F)(F)F` [TCMDC-131570], the “% Inhibition” value is reported as 0.2533%.
`Cc1cccc2[nH]c(-c3ccc(-c4ccc(CN5CCN(CCO)CC5)cc4)cc3)nc12` [TCMDC-133033] was tested, and the “% Inhibition” value was 4.83%.
In the case of `NC(=O)c1c(Cl)nc2ccccc2c1Cl` [TCMDC-131373], the “% Inhibition” value is reported as -0.4742%.
For `COc1ccc2nccc(N3CCC(CCNCc4ccc5c(n4)NC(=O)CO5)CC3)c2c1.Cl` [TCMDC-141904], the “% Inhibition” value was -28.1%.
`CCOc1ccc(C(Cc2ccccc2)NC(=O)c2cccnc2)cc1OCC` (stereo not drawn) [TCMDC-124519] was tested, and the “% Inhibition” value was 50.66%.
With `CCCC(CC)n1ccc2c3c(N)nc(N)nc3ccc21` (stereo not shown) [TCMDC-137948] the “% Inhibition” value was 17.27%.
`O=C(/C=C/c1c[nH]c2ccccc12)NCCCCCN1CCC(c2c[nH]c3ccccc23)CC1` [TCMDC-139207] was tested, and the “% Inhibition” value was -19.56%.
For `CC12CCC(CN(CC(O)Cn3c4ccccc4c4cc(I)ccc43)C1)C2(C)C` (stereo not drawn) [TCMDC-124075], the “% Inhibition” value was -73.11%.
With `N#Cc1ccc(-c2ccc(C(=O)NCCCCN3CCC(n4cnc5ccccc54)CC3)cc2)cc1` [TCMDC-138796] the “% Inhibition” value was -25.18%.
For `COc1ccccc1CN1CCC(NC(=O)c2ccc(-c3cccc(C(F)(F)F)c3)s2)CC1` [TCMDC-134355], the “% Inhibition” value was 4.957%.
For `O=C(Nc1ccc(O)c(-c2nc3ccccc3[nH]2)c1)c1ccc([N+](=O)[O-])cc1` [TCMDC-124222], the “% Inhibition” value was -7.746%.
For `Cc1ccc(C(=O)N2CCc3cc4nccc(N5CCN6CCC[C@H]6C5)c4cc32)cc1` [TCMDC-140036], the “% Inhibition” value was -10.33%.
With `CCc1sc(N2CCN(C)CC2)nc1C(=O)NCCc1ccc(Cl)c(Cl)c1` [TCMDC-134296] the “% Inhibition” value was 25.24%.
`O=C(NC1CCC1)C1CCN(C(c2ccc(Cl)cc2)c2ccc(Cl)cc2)CC1` [TCMDC-135520] was tested, and the “% Inhibition” value was 57.43%.
In the case of `CC(C)c1ccc(CN2CCC(CNC(=O)c3cc(-c4ccccc4F)cs3)C2)cc1` (stereo not drawn) [TCMDC-134436], the “% Inhibition” value is reported as 107.7%.
For `CC(=NNC(=S)NC(c1ccccc1)c1ccccc1)c1ccccn1` [TCMDC-137894], the “% Inhibition” value was -31.88%.
For `O=C(NCC1CCC(C(=O)NCc2cccc(C(F)(F)F)c2)CC1)c1ccc(O)c(-c2ccc(Cl)c(Cl)c2)c1` (stereo not shown) [TCMDC-140886], the “% Inhibition” value was 8.372%.
For `CCC(C)CN1CCN(c2ccc(NC(=O)c3cccs3)cc2)CC1C` (stereo not shown) [TCMDC-134997], the “% Inhibition” value was 0.3581%.
`Nc1nc(N)c2c(Cl)c(N(Cc3ccccc3)Cc3ccccc3)ccc2n1` [TCMDC-137993] was tested, and the “% Inhibition” value was -38.99%.
With `CCNc1cc(C(=O)N[C@@H](Cc2ccccc2)[C@H](O)CNC(C)(C)CC(C)(C)C)c(F)c(N2CCCCS2(=O)=O)c1` [TCMDC-135166] the “% Inhibition” value was -2.474%.
`Cn1c(NC(=O)C2CCC(CNC(=O)c3ccc(O)c(-c4ccc(Cl)c(Cl)c4)c3)CC2)nc2ccccc21` (stereo not shown) [TCMDC-140897] was tested, and the “% Inhibition” value was 13.96%.
With `O=C(Nc1cccc(F)c1)N1CCC(CN2CCOC(c3ccccc3)(c3ccccc3)C2)CC1` [TCMDC-136345] the “% Inhibition” value was 66.91%.
For `O=C(/C=C/c1cccc(Cl)c1)NC1CCC(CN2CCC(c3c[nH]c4ccccc34)CC2)CC1` (stereo not shown) [TCMDC-139715], the “% Inhibition” value (% Inhibition) was 101.4%.
With `O=C(Cc1cnc[nH]1)Nc1cccc(-c2ccc(-c3nc4ccccc4[nH]3)cc2)c1` [TCMDC-136947] the “% Inhibition” value was 6.174%.
With `Cc1cccc(/C=C/C(=O)NC2CCC(N3CCC(c4ccccc4C)CC3)CC2)c1` (stereo not shown) [TCMDC-133528] the “% Inhibition” value was -62.92%.
For `OCc1ccc2nc3c(cc2c1)-c1cccc2cccc-3c12` [TCMDC-137756], the “% Inhibition” value was 2.597%.
In the case of `COc1c(CN2CCOCC2)cccc1-c1cc2c(-c3ccc(C(=O)O)c(C(C)C)c3)ccnc2[nH]1` [TCMDC-135049], the “% Inhibition” value is reported as -0.2517%.
In the case of `CCC(C)CN1CCCN(c2ccc(NC(=O)c3cccs3)cc2)CC1` (stereo not drawn) [TCMDC-134998], the “% Inhibition” value is reported as 9.826%.
`Cc1ccc2[nH]c(-c3ccc(C(=O)NC4CCN(Cc5ccccc5)CC4)cc3)nc2c1C` [TCMDC-140449] was tested, and the “% Inhibition” value was 4.358%.

From paper PMC4552634, “A New Set of Chemical Starting Points with Plasmodium falciparum Transmission-Blocking Potential for Antimalarial Drug Discovery” (PLoS ONE, 2015)
